Assay results reported in the antibiotic and cytotoxicity screens of Wong et al. (2023).
Among all 39,000 compounds or so, about 3,300 (8.5%) were called active. The sample holds actives, similar compounds and a random draw of the others, so the mix is not that of the screen.

What follows are compounds tested on HepG2 (assay: cytotoxicity call (relative viability < 0.9)). Settings: 10 µM.

Compound	cytotoxicity call
C[C@@H]1CCCCO[C@H](CN(C)Cc2ccc(C(F)(F)F)cc2)[C@H](C)CN([C@@H](C)CO)C(=O)c2cc(NC(=O)NC3CCCCC3)ccc2O1	active
COC(=O)[C@@]12OC[C@]34[C@H]([C@@H](O)[C@@H]1O)[C@@]1(C)CC(=O)C(=O)[C@H](C)[C@@H]1C[C@H]3OC(=O)[C@H](OC(=O)/C=C(\C)C(C)C)[C@@H]24	active
CC1(C)SC2C(NC(=O)C(C(=O)[O-])c3ccccc3)C(=O)N2C1C(=O)[O-].[Na+].[Na+] (centres undefined)	inactive
O=C(C[C@H]1C[C@H]2c3cc(NC(=O)c4ccc5c(c4)OCO5)ccc3O[C@H]2[C@H](CO)O1)NCc1ccc(Oc2ccccc2)cc1	active
CCOC(=O)Cn1cc(F)c(=O)[nH]c1=O	inactive
CO[C@@H]1CN(C)C(=O)c2ccc(NS(=O)(=O)c3cn(C)cn3)cc2OC[C@H](C)N(CCC(F)(F)F)C[C@@H]1C	inactive
COc1ccc(NC(=O)Nc2ccc3c(c2)C(=O)N([C@@H](C)CO)C[C@@H](C)[C@@H](CN(C)S(=O)(=O)c2ccc(F)cc2)OCCCC[C@H](C)O3)cc1	inactive
COc1ccc(S(=O)(=O)N(C)C[C@H]2Oc3ccc(NS(=O)(=O)c4c(C)noc4C)cc3C(=O)N([C@H](C)CO)C[C@H]2C)cc1	inactive
CNC(=O)C[C@@H]1CC[C@H]2[C@@H](COc3ccc(NC(=O)c4ccc(C(F)(F)F)cc4)cc3C(=O)N2C)O1	inactive
COc1ccc(-c2coc3cc(O)ccc3c2=O)c(O)c1O	inactive
OCCN1CNC(=S)NC1	inactive
COCC(=O)N(C)C[C@H]1Oc2cc(-c3ccc(C#N)cc3)ccc2S(=O)(=O)N([C@H](C)CO)C[C@H]1C	inactive
C[C@H](CO)N1C[C@H](C)[C@H](CN(C)S(=O)(=O)c2cccs2)Oc2ncc(-c3ccc(F)cc3)cc2C1=O	inactive
Cc1noc(C)c1S(=O)(=O)N(C)C[C@H]1OCCCC[C@@H](C)Oc2ccc(N(C)C)cc2C(=O)N([C@H](C)CO)C[C@@H]1C	inactive
COc1ccc(S(=O)(=O)N(C)C[C@H]2OCCCC[C@@H](C)Oc3ccc(NS(=O)(=O)c4cn(C)cn4)cc3C(=O)N([C@@H](C)CO)C[C@@H]2C)cc1	inactive
c1ccc(-c2nc(C34CC5CC(CC(C5)C3)C4)cs2)cc1	inactive
Cc1ccc2nc(/N=C/c3ccc(Cl)cc3Cl)sc2c1	inactive
COc1ccc(CCNC(=O)[C@@H]2c3ccccc3C(=O)N(CC34CC5CC(CC(C5)C3)C4)[C@H]2c2ccc(CO)cc2)cc1	inactive
C[C@@H]1CN([C@@H](C)CO)C(=O)Cc2cc(NS(=O)(=O)c3ccc(Cl)cc3)ccc2O[C@@H]1CN(C)Cc1ccc(C(=O)Nc2ccccc2N)cc1	inactive
C[C@H]1O[C@@H](O[C@H]2[C@@H](O)C[C@H](O[C@H]3[C@@H](O)C[C@H](O[C@H]4CC[C@@]5(C)[C@H](CC[C@@H]6[C@@H]5C[C@@H](O)[C@]5(C)[C@@H](C7=CC(=O)OC7)CC[C@]65O)C4)O[C@@H]3C)O[C@@H]2C)C[C@H](O)[C@@H]1O	active

Compound	cytotoxicity call
C[C@@H]1CCCCO[C@H](CN(C)Cc2ccc3c(c2)OCO3)[C@H](C)CN([C@@H](C)CO)C(=O)c2cc(NC(=O)Nc3ccccc3)ccc2O1	inactive
C[C@@H]1CN([C@H](C)CO)C(=O)c2cc(C#CCc3ccccc3)cnc2O[C@H]1CN(C)C(=O)C1CCOCC1	inactive
C[C@@H]1O[C@@H](O[C@H]2[C@H](O[C@H]3[C@H](O)[C@@H](C(=O)O)O[C@@H](O[C@H]4CC[C@]5(C)[C@H]6CC[C@]78OC[C@@]9(CCC(C)(C)C[C@@H]97)[C@H](O)C[C@@]8(C)[C@]6(C)CC[C@H]5C4(C)C)[C@@H]3OC3O[C@H](CO)[C@@H](O)[C@H](O)[C@H]3O)O[C@H](CO)[C@H](O)[C@@H]2O)[C@H](O)[C@H](O)[C@H]1O (some centres undefined)	active
CO[C@H]1O[C@H](CO)[C@@H](OC(=O)Nc2cccc(F)c2)[C@H](OC(=O)Nc2ccccc2-c2ccccc2)[C@@H]1OC(=O)Nc1ccccc1-c1ccccc1	inactive
CN[C@H]1CCS(=O)(=O)C1	inactive
C[C@H](CO)N1C[C@H](C)[C@H](CN(C)Cc2ccc(-c3ccccc3)cc2)Oc2ccc(NC(=O)CCCCCC(=O)Nc3ccccc3N)cc2C1=O	active
C[C@@H]1CCCCO[C@H](CN(C)Cc2ccncc2)[C@H](C)CN([C@@H](C)CO)C(=O)c2cc(NC(=O)CCC(F)(F)F)ccc2O1	inactive
C[C@H]1CN([C@@H](C)CO)C(=O)c2cccc(NC(=O)C3CCCCC3)c2O[C@@H]1CN(C)Cc1ccc(C(=O)Nc2ccccc2N)cc1	inactive
Cc1ccc(S(=O)(=O)N(C)C[C@@H]2OCCCC[C@@H](C)Oc3ccc(NC(=O)Cc4ccccc4)cc3C(=O)N([C@@H](C)CO)C[C@@H]2C)cc1	inactive
C[C@@H]1CCCCO[C@@H](CN(C)C(=O)Nc2ccccc2)[C@H](C)CN([C@H](C)CO)C(=O)c2cc(NC(=O)C3CCCCC3)ccc2O1	inactive
C[C@@H]1CN([C@H](C)CO)C(=O)c2cccc(NC(=O)c3ccncc3)c2O[C@@H]1CN(C)Cc1ccc(-c2ccccc2)cc1	inactive
C[C@@H]1CN([C@@H](C)CO)C(=O)c2cccc(NS(=O)(=O)c3ccc(F)cc3)c2O[C@H]1CN(C)CC1CC1	inactive
C[C@@H]1CCCCO[C@@H](CN(C)Cc2ccc(Cl)c(Cl)c2)[C@H](C)CN([C@H](C)CO)C(=O)c2cc(NC(=O)Nc3ccc(C(F)(F)F)cc3)ccc2O1	inactive
COc1ccc(S(=O)(=O)Nc2ccc3c(c2)C(=O)N([C@H](C)CO)C[C@@H](C)[C@@H](CN(C)Cc2ccc(Cl)c(Cl)c2)O3)cc1	inactive
CC(=O)c1ccc(S(=O)(=O)N2[C@@H]3CC[C@@H](C3)[C@H]2c2nc3cccc(OCc4ccc(F)cc4)c3[nH]2)cc1	inactive
C[C@@H]1CN([C@H](C)CO)S(=O)(=O)c2ccc(C#Cc3ccccc3)cc2O[C@H]1CN(C)C(=O)CN(C)C	active
Cc1noc(C)c1NC(=O)Nc1ccc2c(c1)C(=O)N([C@@H](C)CO)C[C@H](C)[C@@H](CN(C)Cc1ccc(C(F)(F)F)cc1)OCCCC[C@H](C)O2	inactive
C[C@H]1CCCCO[C@H](CN(C)Cc2ccc(C(F)(F)F)cc2)[C@@H](C)CN([C@@H](C)CO)C(=O)c2cc(NC(=O)c3ccncc3)ccc2O1	inactive
Cc1ccc(S(=O)(=O)NCC[C@H]2CC[C@H](NS(=O)(=O)c3ccccc3Cl)[C@H](CO)O2)cc1	inactive
C[n+]1c2cc(N)ccc2cc2ccc(N)cc21.[Cl-]	active

Compound	cytotoxicity call
CC(C)NC(=O)Nc1ccc2c(c1)C(=O)N([C@@H](C)CO)C[C@@H](C)[C@@H](CN(C)Cc1ccc(C(F)(F)F)cc1)OCCCC[C@@H](C)O2	active
COc1ccc(NC(=O)Nc2ccc3c(c2)C(=O)N([C@@H](C)CO)C[C@H](C)[C@H](CN(C)S(=O)(=O)c2ccc(OC)cc2)OCCCC[C@@H](C)O3)cc1	inactive
C[C@H](CO)N1C[C@H](C)[C@@H](CN(C)S(=O)(=O)c2ccc(Cl)cc2)Oc2ccc(NS(=O)(=O)c3cn(C)cn3)cc2C1=O	inactive
C[C@@H]1CCCCO[C@@H](CN(C)CC2CCCCC2)[C@@H](C)CN([C@@H](C)CO)C(=O)c2cc(NC(=O)CCC(F)(F)F)ccc2O1	inactive
COc1ccc(S(=O)(=O)Nc2ccc3c(c2)C(=O)N([C@H](C)CO)C[C@@H](C)[C@H](CN(C)CC2CCCCC2)OCCCC[C@@H](C)O3)cc1	inactive
COc1ccc(NC(=O)N[C@@H]2CC[C@H](CCNC(=O)CN3CCOCC3)O[C@@H]2CO)cc1	inactive
C[C@@H]1CN([C@@H](C)CO)C(=O)c2cccc(NS(C)(=O)=O)c2O[C@H]1CN(C)C(=O)Nc1ccc2c(c1)OCO2	inactive
C[C@@H]1CN([C@H](C)CO)C(=O)Cc2cc(NC(=O)CCCCCC(=O)Nc3ccccc3N)ccc2O[C@@H]1CN(C)Cc1ccccc1	inactive
C[C@@H]1CN([C@@H](C)CO)C(=O)c2cc(NS(=O)(=O)c3ccc(Cl)cc3)ccc2O[C@@H]1CN(C)Cc1ccc(C(F)(F)F)cc1	active
NCc1cccc2nsnc12	inactive
Cc1noc(C)c1S(=O)(=O)N(C)C[C@H]1Oc2ccc(NS(=O)(=O)c3cn(C)cn3)cc2CC(=O)N([C@@H](C)CO)C[C@H]1C	inactive
COc1ccc(CN(CCN(C)C)c2ncccn2)cc1.Cl	inactive
C[C@@H]1CN([C@H](C)CO)C(=O)c2cc(NC(=O)CCN3CCOCC3)ccc2O[C@@H]1CN(C)Cc1ccccc1	inactive
C[C@H]1CN([C@@H](C)CO)C(=O)c2cc(NC(=O)Cn3cnnn3)ccc2O[C@H]1CN(C)C(=O)Nc1ccccc1	active
COc1ccc(NC(=O)Nc2ccc3c(c2)C(=O)N([C@H](C)CO)C[C@@H](C)[C@H](CN(C)C(=O)C2CCCCC2)OCCCC[C@H](C)O3)cc1	inactive
C[C@@H]1CN([C@@H](C)CO)C(=O)c2cc(NC(=O)Nc3ccc(C(F)(F)F)cc3)ccc2O[C@@H]1CN(C)S(=O)(=O)c1ccc(F)cc1	active
Cc1ccc(S(=O)(=O)Nc2ccc3c(c2)C(=O)N([C@@H](C)CO)C[C@H](C)[C@@H](CN(C)C(=O)NC2CCCCC2)OCCCC[C@@H](C)O3)cc1	inactive
O=C1NC(=O)C(c2cnc3ccccn23)=C1c1cn2c3c(cc(F)cc13)CN(C(=O)N1CCCCC1)CC2	active
C[C@@H]1CN([C@@H](C)CO)C(=O)c2cccc(NC(=O)C3CCOCC3)c2O[C@H]1CN(C)C(=O)Nc1ccc2c(c1)OCO2	inactive
